# Source: PubChem BioAssay (NCI)
# Where “and” joins values, the source holds several entries; their conditions need not be identical. Identical values can stand only once. About 83,000 compounds went through this panel and 20% of them were active in at least one assay; those are over-represented in the sample as a whole.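 Cell lines were cultured in 96-well plates, exposed to a single compound concentration, and assessed for percent growth 48 hours later.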 Calls of active or inactive are those of the source. Rule for the calls: active = growth percent below 10; inactive = the rest.
# What was measured:
# Test in all cases: NCI-60 one-dose screen, 48 h (100 = growth as untreated, 0 = no growth, -100 = all killed)
# EKVX NSCLC = system: EKVX NSCLC
# SN12C renal = system: SN12C renal
# UO-31 renal = system: UO-31 renal
# TK-10 renal = system: TK-10 renal
# ACHN renal = system: ACHN renal
# CAKI-1 renal = system: CAKI-1 renal
# A498 renal = system: A498 renal
# RPMI-8226 leukemia = system: RPMI-8226 leukemia
smiles,measurement,setting,value
S=P(N1CC1)(N1CC1)N1CC1,growth,EKVX NSCLC; 10 µM,107% (inactive) and 90.2% (inactive)
same,growth,EKVX NSCLC; 100 µM,101% (inactive)
same,growth,SN12C renal; 10 µM,98.5% (inactive) and 72.8% (inactive)
same,growth,SN12C renal; 100 µM,44.1% (inactive)
same,growth,UO-31 renal; 10 µM,71.9% (inactive) and 83.7% (inactive)
same,growth,UO-31 renal; 100 µM,39.1% (inactive)
same,growth,TK-10 renal; 10 µM,115% (inactive) and 111% (inactive)
same,growth,TK-10 renal; 100 µM,98.8% (inactive)
same,growth,ACHN renal; 10 µM,104% (inactive) and 60.1% (inactive)
same,growth,ACHN renal; 100 µM,8.37% (active)
same,growth,CAKI-1 renal; 10 µM,91.6% (inactive) and 47.4% (inactive)
same,growth,CAKI-1 renal; 100 µM,2.65% (active)
same,growth,A498 renal; 10 µM,122% (inactive) and 69.4% (inactive)
same,growth,A498 renal; 100 µM,67.8% (inactive)
same,growth,RPMI-8226 leukemia; 10 µM,99.2% (inactive) and 136% (inactive)
same,growth,RPMI-8226 leukemia; 100 µM,51.4% (inactive)
CN(CC(=O)O)c1ccc(/C=C/c2ccnc3ccccc23)cc1,growth,EKVX NSCLC; 10 µM,69.6% (inactive)
same,growth,SN12C renal; 10 µM,85.2% (inactive)
same,growth,UO-31 renal; 10 µM,61.7% (inactive)
same,growth,TK-10 renal; 10 µM,98.7% (inactive)
same,growth,ACHN renal; 10 µM,89.1% (inactive)
same,growth,CAKI-1 renal; 10 µM,92.9% (inactive)
same,growth,A498 renal; 10 µM,97.1% (inactive)
same,growth,RPMI-8226 leukemia; 10 µM,70.4% (inactive)
O=C1C(Cl)=C(Cl)C(Cl)(Cl)C(Cl)C1(Cl)Cl (stereo not given),growth,EKVX NSCLC; 10 µM,105% (inactive)
same,growth,SN12C renal; 10 µM,88.5% (inactive)
same,growth,UO-31 renal; 10 µM,84.5% (inactive)
same,growth,TK-10 renal; 10 µM,98.9% (inactive)
same,growth,ACHN renal; 10 µM,100% (inactive)
same,growth,CAKI-1 renal; 10 µM,99% (inactive)
same,growth,A498 renal; 10 µM,115% (inactive)
same,growth,RPMI-8226 leukemia; 10 µM,98.1% (inactive)
O=S(=O)(c1cc(Cl)ccc1O)c1cc(Cl)ccc1O,growth,EKVX NSCLC; 10 µM,100% (inactive)
same,growth,SN12C renal; 10 µM,80.4% (inactive)
same,growth,UO-31 renal; 10 µM,71.8% (inactive)
same,growth,TK-10 renal; 10 µM,87.5% (inactive)
same,growth,ACHN renal; 10 µM,84.9% (inactive)
same,growth,CAKI-1 renal; 10 µM,92.1% (inactive)
same,growth,A498 renal; 10 µM,59.6% (inactive)
same,growth,RPMI-8226 leukemia; 10 µM,51.2% (inactive)
COc1cc2c(cc1C[N+](C)(C)CSc1ccccc1)-c1ccccc1CC2,growth,TK-10 renal; 100 µM,-93.9% (active) and -97.7% (active)
CC1CCC2(C(=O)O)CCC3(C)C(=CCC4C5(C)CC(O)C(O)C(C)(CO)C5C(O)CC43C)C2C1C (stereo not given),growth,EKVX NSCLC; 10 µM,113% (inactive)
same,growth,SN12C renal; 10 µM,96.1% (inactive)
same,growth,UO-31 renal; 10 µM,92.8% (inactive)
same,growth,TK-10 renal; 10 µM,108% (inactive)
same,growth,ACHN renal; 10 µM,116% (inactive)
same,growth,CAKI-1 renal; 10 µM,118% (inactive)
same,growth,RPMI-8226 leukemia; 10 µM,128% (inactive)
COc1cc(N)ccc1Nc1c2ccccc2nc2ccccc12,growth,SN12C renal; 10 µM,81% (inactive)
same,growth,UO-31 renal; 10 µM,50.6% (inactive)
same,growth,TK-10 renal; 10 µM,88.3% (inactive)
same,growth,ACHN renal; 10 µM,88.6% (inactive)
same,growth,CAKI-1 renal; 10 µM,70.5% (inactive)
same,growth,A498 renal; 10 µM,87.3% (inactive)
C=C1N(C)c2ccc(Cl)cc2C1(C)C,growth,EKVX NSCLC; 10 µM,25.2% (inactive)
same,growth,SN12C renal; 10 µM,54.8% (inactive)
same,growth,UO-31 renal; 10 µM,78.5% (inactive)
same,growth,TK-10 renal; 10 µM,83.8% (inactive)
same,growth,ACHN renal; 10 µM,94.9% (inactive)
same,growth,A498 renal; 10 µM,84.1% (inactive)
same,growth,RPMI-8226 leukemia; 10 µM,-13.2% (active)
O=C(CNS(=O)(=O)Cc1ccccc1)NNc1ccccc1,growth,EKVX NSCLC; 10 µM,53.3% (inactive)
same,growth,SN12C renal; 10 µM,75% (inactive)
same,growth,UO-31 renal; 10 µM,35.7% (inactive)
same,growth,TK-10 renal; 10 µM,90.6% (inactive)
same,growth,ACHN renal; 10 µM,36.7% (inactive)
same,growth,CAKI-1 renal; 10 µM,39.8% (inactive)
same,growth,A498 renal; 10 µM,108% (inactive)
same,growth,RPMI-8226 leukemia; 10 µM,62.4% (inactive)
Cc1cc(C)c(N2C(=O)CC(Sc3ccccc3N)C2=O)c(C)c1 (stereo not given),growth,EKVX NSCLC; 10 µM,87.1% (inactive)
same,growth,SN12C renal; 10 µM,90.4% (inactive)
same,growth,UO-31 renal; 10 µM,55.5% (inactive)
same,growth,TK-10 renal; 10 µM,123% (inactive)
same,growth,ACHN renal; 10 µM,87.7% (inactive)
same,growth,CAKI-1 renal; 10 µM,47.7% (inactive)
same,growth,A498 renal; 10 µM,54.2% (inactive)
same,growth,RPMI-8226 leukemia; 10 µM,66.3% (inactive)
O=C(CCc1ccccc1)ON1C(=S)C(c2ccccc2)(c2ccccc2)N=C1Sc1ccccc1,growth,TK-10 renal; 100 µM,28.6% (inactive) and 7.58% (active)
S=C1SCN(CCc2ccccc2)CN1CCc1ccccc1,growth,EKVX NSCLC; 10 µM,109% (inactive)
same,growth,SN12C renal; 10 µM,101% (inactive)
same,growth,UO-31 renal; 10 µM,70.6% (inactive)
same,growth,TK-10 renal; 10 µM,82.1% (inactive)
same,growth,ACHN renal; 10 µM,110% (inactive)
same,growth,CAKI-1 renal; 10 µM,90.5% (inactive)
same,growth,RPMI-8226 leukemia; 10 µM,55.8% (inactive)
COc1ccc2oc(-c3ccc(Cl)cc3)c(N3CCN(C)CC3)c2c1,growth,EKVX NSCLC; 10 µM,50.7% (inactive)
same,growth,SN12C renal; 10 µM,37.2% (inactive)
same,growth,UO-31 renal; 10 µM,-5.46% (active)
same,growth,TK-10 renal; 10 µM,-1.47% (active)
same,growth,ACHN renal; 10 µM,4.13% (active)
same,growth,CAKI-1 renal; 10 µM,-11.6% (active)
same,growth,A498 renal; 10 µM,52.4% (inactive)
same,growth,RPMI-8226 leukemia; 10 µM,-10.3% (active)
C=C(C)[C@@H]1CCc2c(O)c(O)c(=O)cc(C)c2C1,growth,TK-10 renal; 100 µM,-17% (active) and -96.5% (active)
N#CC(=S)Nc1cccc(Cl)c1,growth,TK-10 renal; 100 µM,5.57% (active) and -9.55% (active)
CN(C)CCNc1cccc2sc3ccc(O)cc3c(=O)c12,growth,SN12C renal; 10 µM,40.4% (inactive)
same,growth,UO-31 renal; 10 µM,20% (inactive)
same,growth,TK-10 renal; 10 µM,58% (inactive)
same,growth,ACHN renal; 10 µM,14.9% (inactive)
same,growth,CAKI-1 renal; 10 µM,5.13% (active)
same,growth,A498 renal; 10 µM,92.5% (inactive)
same,growth,RPMI-8226 leukemia; 10 µM,73.4% (inactive)
CCC(=O)Oc1ccc(/C=N/NC(N)=S)nc1,growth,EKVX NSCLC; 10 µM,86.3% (inactive)
same,growth,SN12C renal; 10 µM,32.5% (inactive)
same,growth,UO-31 renal; 10 µM,29.7% (inactive)
same,growth,TK-10 renal; 10 µM,86.3% (inactive)
same,growth,ACHN renal; 10 µM,8.62% (active)
same,growth,CAKI-1 renal; 10 µM,-2.02% (active)
same,growth,A498 renal; 10 µM,52% (inactive)
same,growth,RPMI-8226 leukemia; 10 µM,50.3% (inactive)
Clc1c(Cl)c(Cl)c2c(nnn2C2CCCO2)c1Cl (stereo not given),growth,TK-10 renal; 100 µM,-9.89% (active) and -74.8% (active)
Cc1cc(Cl)ccc1NC(=O)/C(Cl)=C1/Sc2ccccc2NC1=O,growth,EKVX NSCLC; 10 µM,70.4% (inactive)
same,growth,SN12C renal; 10 µM,106% (inactive)
same,growth,UO-31 renal; 10 µM,76.4% (inactive)
same,growth,TK-10 renal; 10 µM,146% (inactive)
same,growth,ACHN renal; 10 µM,85.4% (inactive)
same,growth,CAKI-1 renal; 10 µM,60.8% (inactive)
same,growth,A498 renal; 10 µM,131% (inactive)
same,growth,RPMI-8226 leukemia; 10 µM,69.4% (inactive)
CO[C@@]12[C@H](COC(N)=O)C3=C(C(=O)C(C)=C(N)C3=O)N1C[C@@H]1N[C@@H]12,growth,TK-10 renal; 25 µM,-32.7% (active) and -74.4% (active)
COc1cccc(C(c2cc3c(cc2O)OCO3)N2CCOCC2)c1OC (stereo not given),growth,EKVX NSCLC; 10 µM,97.7% (inactive)
same,growth,SN12C renal; 10 µM,97.8% (inactive)
same,growth,UO-31 renal; 10 µM,88.7% (inactive)
same,growth,TK-10 renal; 10 µM,101% (inactive)
same,growth,ACHN renal; 10 µM,103% (inactive)
same,growth,CAKI-1 renal; 10 µM,94.7% (inactive)
same,growth,A498 renal; 10 µM,75.3% (inactive)
same,growth,RPMI-8226 leukemia; 10 µM,105% (inactive)
ClCCn1c(CCl)nc2ccc(Cl)cc21,growth,SN12C renal; 10 µM,-47% (active)
same,growth,UO-31 renal; 10 µM,-82.6% (active)
same,growth,TK-10 renal; 10 µM,-30.6% (active)
same,growth,ACHN renal; 10 µM,-68.8% (active)
same,growth,CAKI-1 renal; 10 µM,-28.5% (active)
same,growth,A498 renal; 10 µM,1.48% (active)
same,growth,RPMI-8226 leukemia; 10 µM,-22.2% (active)
Cc1cc(O)c2c(c1O)C(=O)C13C(=C2O)C(=O)C2C(O)C1C1C(O)C3C(=O)C3=C(O)c4c(O)cc(C)c(O)c4C(=O)C321 (stereo not given),growth,EKVX NSCLC; 10 µM,44.3% (inactive)
same,growth,SN12C renal; 10 µM,12.7% (inactive)
same,growth,UO-31 renal; 10 µM,22.6% (inactive)
same,growth,TK-10 renal; 10 µM,22.3% (inactive)
same,growth,ACHN renal; 10 µM,11.4% (inactive)
same,growth,CAKI-1 renal; 10 µM,-33.6% (active)
same,growth,RPMI-8226 leukemia; 10 µM,-4.03% (active)
O=C(O)c1ccccc1.[Ag],growth,EKVX NSCLC; 10 µM,103% (inactive)
same,growth,SN12C renal; 10 µM,102% (inactive)
same,growth,UO-31 renal; 10 µM,103% (inactive)
same,growth,TK-10 renal; 10 µM,109% (inactive)
same,growth,ACHN renal; 10 µM,111% (inactive)
same,growth,CAKI-1 renal; 10 µM,90.2% (inactive)
same,growth,RPMI-8226 leukemia; 10 µM,96.9% (inactive)
O=C1C=CC(=O)N1c1ccc(N2C(=O)C=CC2=O)cc1,growth,EKVX NSCLC; 10 µM,90.8% (inactive)
same,growth,SN12C renal; 10 µM,102% (inactive)
same,growth,UO-31 renal; 10 µM,76.7% (inactive)
same,growth,TK-10 renal; 10 µM,92% (inactive)
same,growth,ACHN renal; 10 µM,92.2% (inactive)
same,growth,CAKI-1 renal; 10 µM,69.9% (inactive)
same,growth,A498 renal; 10 µM,149% (inactive)
same,growth,RPMI-8226 leukemia; 10 µM,38.6% (inactive)
Cc1c(-c2ccccc2)[nH]c2ccccc12,growth,EKVX NSCLC; 10 µM,104% (inactive)
same,growth,SN12C renal; 10 µM,114% (inactive)
same,growth,UO-31 renal; 10 µM,90.4% (inactive)
same,growth,TK-10 renal; 10 µM,119% (inactive)
same,growth,ACHN renal; 10 µM,100% (inactive)
same,growth,CAKI-1 renal; 10 µM,91.5% (inactive)
same,growth,A498 renal; 10 µM,91.3% (inactive)
same,growth,RPMI-8226 leukemia; 10 µM,88.3% (inactive)
O=C1c2cccc3cc([N+](=O)[O-])cc(c23)C(=O)N1CCN1CCCC1,growth,EKVX NSCLC; 10 µM,10.9% (inactive)
same,growth,SN12C renal; 10 µM,-18.2% (active)
same,growth,UO-31 renal; 10 µM,-42.8% (active)
same,growth,TK-10 renal; 10 µM,-11.3% (active)
same,growth,ACHN renal; 10 µM,-57.9% (active)
same,growth,CAKI-1 renal; 10 µM,-14% (active)
same,growth,A498 renal; 10 µM,-64.4% (active)
same,growth,RPMI-8226 leukemia; 10 µM,-19.1% (active)
O=C1c2ccccc2CCC1(Br)Br,growth,SN12C renal; 10 µM,28.3% (inactive)
same,growth,UO-31 renal; 10 µM,28% (inactive)
same,growth,TK-10 renal; 10 µM,-11% (active)
same,growth,ACHN renal; 10 µM,-95.2% (active)
same,growth,CAKI-1 renal; 10 µM,18.7% (inactive)
same,growth,A498 renal; 10 µM,70.8% (inactive)
same,growth,RPMI-8226 leukemia; 10 µM,1.08% (active)
